Measured values: PubChem BioAssay (EPA / NIEHS)
Inconclusive results are not listed. The source made the active and inactive calls. How the source made its calls: active means hit-call score of the fitted dose curve at least 0.9, where 1 is the maximum; inconclusive means response in the unintended direction; inactive means score below 0.9.

Molecular target: Bile acid receptor (Homo sapiens) (UniProt Q96RI1)
Assay: OT_FXR_FXRSRC1_0480: Odyssey Thera (OT) 8-hour HEK293T Protein-Complementation Assay for Farnesoid X receptor/SRC-1 Co-activator (AID 2283383)
Procedure: OT_FXR_FXRSRC1_0480 is a cell-based assay that uses HEK293T, a human kidney cell line, with measurements taken at 8 hours after chemical dosing in a 384-well plate.OT_FXR_FXRSRC1_0480 is one of one assay component(s) measured or calculated from the OT_FXR_FXRSRC1_0480 assay. It is designed to make measurements of protein fragment complementation, a form of binding reporter, as detected with fluorescence intensity signals by Protein-fragment Complementation technology.Data from the assay component OT_FXR_FXRSRC1_0480 was analyzed into 1 assay endpoint. This assay endpoint, OT_FXR_FXRSRC1_0480, was analyzed in the positive analysis fitting direction relative to DMSO as the negative control and baseline of activity. Using a type of binding reporter, measures of receptor for gain-of-signal activity can be used to understand the binding at the pathway-level as they relate to the gene NR1H4. Furthermore, this assay endpoint can be referred to as a primary readout, because the performed assay has only produced 1 assay endpoint. To generalize the intended target to other relatable targets, this assay endpoint is annotated to the nuclear receptor intended target family, where the subfamily is non-steroidal.
Protein-fragment complementation assay, or PCA, is a method for the identification and quantification of protein-protein interactions. In the PCA, the proteins of interest ("bait" and "prey") are each covalently linked to fragments of a third protein (e.g. DHFR, which acts as a "reporter"). Interaction between the bait and the prey proteins brings the fragments of the reporter protein in close proximity to allow them to form a functional reporter protein whose activity can be measured.

Sequence of Bile acid receptor (Homo sapiens) (Q96RI1 whole entry, looked up): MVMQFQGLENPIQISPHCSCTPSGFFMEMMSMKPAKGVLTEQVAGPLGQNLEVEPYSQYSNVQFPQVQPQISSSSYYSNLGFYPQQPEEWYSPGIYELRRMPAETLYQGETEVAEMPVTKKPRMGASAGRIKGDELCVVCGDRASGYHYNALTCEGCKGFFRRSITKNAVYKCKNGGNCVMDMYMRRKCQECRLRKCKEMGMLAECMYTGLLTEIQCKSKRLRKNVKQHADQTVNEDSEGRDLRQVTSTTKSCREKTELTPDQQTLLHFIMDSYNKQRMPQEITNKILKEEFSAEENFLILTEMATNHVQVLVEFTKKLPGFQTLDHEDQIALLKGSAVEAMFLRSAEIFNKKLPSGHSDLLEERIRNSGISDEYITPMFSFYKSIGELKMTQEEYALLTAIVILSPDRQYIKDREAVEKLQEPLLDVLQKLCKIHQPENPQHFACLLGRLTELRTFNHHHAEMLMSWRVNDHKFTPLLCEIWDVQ

Row | Compound | outcome | AC50
1 | CCCCC(CC)COC(=O)c1ccc(C(=O)OCC(CC)CCCC)cc1 (stereo not drawn) | inactive | –
2 | COC(=O)c1c(Cl)c(Cl)c(C(=O)OC)c(Cl)c1Cl | – | 72.2 µM (active)
3 | CCOC(=O)CC(CC(=O)OCC)(OC(C)=O)C(=O)OCC | inactive | –
4 | CC[C@H](C)C(=O)O[C@H]1C[C@@H](C)C=C2C=C[C@H](C)[C@H](CC[C@@H]3C[C@@H](O)CC(=O)O3)[C@H]21 | – | 32 µM (active)
5 | CCCCC(CC)COC(=O)CCCCCCCCC(=O)OCC(CC)CCCC (stereo not drawn) | inactive | –
6 | CCCCCCCCCCCCCCCO | inactive | –
7 | Cc1ccc(O)cc1 | inactive | –
8 | Nc1cccc(N)c1 | inactive | –
9 | Oc1ccc2c(c1)-c1ccccc1C2 | inactive | –
10 | Cc1c(-c2cccnc2)c2ccccc2n1CCCCC(=O)O | inactive | –
11 | CN(C)c1ccc(Cc2ccc(N(C)C)cc2)cc1 | – | 28 µM (active)
12 | CC(C)=CCC/C(C)=C\CO | inactive | –
13 | COc1ccc(/C=C/S(=O)(=O)NC(=O)c2ccc(C)cc2Cl)cc1 | inactive | –
14 | CC(C)=CCC/C(C)=C/CO | inactive | –
15 | CC(C)c1cccc(C(C)C)c1N1C(=O)c2ccc(O)cc2C1=O | – | 20.7 µM (active)
16 | C1=CCCC=CCCC=CCC1 | inactive | –
17 | Cn1c(=O)cc(Oc2ccc(F)cc2F)c2cnc(NCC(C)(C)O)nc21 | inactive | –
18 | CC(C)(O)c1coc(S(=O)(=O)NC(=O)Nc2c3c(cc4c2CCC4)CCC3)c1 | inactive | –
19 | O=C1CCCCCN1 | inactive | –
20 | CNS(=O)(=O)c1cc(C(=O)N2CCC(CCN3C4CCC3CC(n3c(C)nc5ccccc53)C4)(c3cccc(F)c3)CC2)c(Cl)cc1F (stereo not drawn) | – | 12.6 µM (active)
21 | CCOc1cccc(-n2cc(C(=O)N3CCN(c4cc(C(=O)O)c5ccccc5c4)CC3)nc2-c2ccc(C)cc2)c1 | – | 11.3 µM (active)
22 | CC1(C)C(=O)N(Br)C(=O)N1Br | inactive | –
23 | COCCOCCOCCOC | inactive | –
24 | CC(C)CCCCCCCOC(=O)CCCCC(=O)OCCCCCCCC(C)C | inactive | –
25 | CCc1cc(SCc2sc(-c3ccc(C(F)(F)F)cc3)nc2CN2CCN(c3ccc(OC)cc3)CC2)ccc1OCC(=O)O | inactive | –
26 | Cc1ccc(C)c(O)c1 | inactive | –
27 | CCNc1ccccc1 | inactive | –
28 | C1N2CN3CN1CN(C2)C3 | inactive | –
